Pf growth 96h – P. falciparum growth inhibition at 96 hour, primary screen for plastid delayed-death inhibitors | P. falciparum luciferase reporter growth, 96 h | Potency, µM (top dose mostly 28.7 µM), inactives show top-dose activity change, negative = inhibition, hits mostly inhibitors | actives 6.9% (n = 320,000); also: potency is read from the fitted curve at half-maximal effect
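Two parasite generations (96 h, 37 C, 5% CO2) of compound exposure in infected erythrocytes (0.05% parasitemia, 2% hematocrit). Luciferase-reporter P. falciparum; decreased luminescence indicates inhibited growth, aimed at apicoplast-acting delayed death.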
HCMV inh – blocks human cytomegalovirus replication | HFF cells, HCMV-luciferase reporter, 72 h; hits give low values | actives 4.5% (n = 410,000) | AID 1259415 | activity change, negative = inhibition, % at 57.5 µM; in the data active = activity change below about -60%; inconclusive = no clear call, values can overlap the other calls; inactive = above about -39%
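Two compound doses tested in HFFs infected with HCMV-luciferase, MOI 1 PFU/cell, 72 h at 37C. Lysate luminescence read with OneGlo; data normalized against buffer-only and 10uM Salinomycin inhibitor controls.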
HCV inhibitor – inhibitors of hepatitis C virus infection. actives 3.4% (n = 340,000). Potency, µM (doses to about 41.8 µM), without a hit: at the highest dose activity change, negative = inhibition, usual class: inhibitors. AID 651820. Huh7.5.1 HCVcc-Cre infection, luciferase reporter, 44 h; also: potency is read from the fitted curve at half-maximal effect
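Infectious HCV cell culture screen: compound-treated cells (1,000/well, pre-plated 4 h) are infected with HCVcc-Cre at roughly 0.5 moi and grown 44 h. Infection is quantified by luciferase signal after 15 min substrate incubation at room temperature.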
LASV entry inh – blocks Lassa virus binding to or entry into cells; Lassa virus pseudotype entry inhibition, cell reporter; actives 1.2% (n = 300,000); Potency, µM (doses to about 37.9 µM), inactives show top-dose activity change, negative = inhibition, most hits filed as inhibitors; calls by dose curve; tested in HEK293 cells; also: potency is read from the fitted curve at half-maximal effect; nearly all actives have a fitted effect of over 50% in size
Marburg entry inh – inhibitors of Marburg virus binding or cell entry | Marburg virus pseudotyped entry inhibition, cell reporter | Potency, µM (highest dose often 37.8 µM), for inactives: at the highest dose activity change, negative = inhibition, most hits filed as inhibitors | actives 1.8% (n = 300,000); calls by dose curve; tested in HEK293 cells; also: potency is read from the fitted curve at half-maximal effect
Pf growth 48h – inhibits P. falciparum growth in the first generation, 48 h; P. falciparum luciferase growth in erythrocytes, 48 h; Potency, µM (highest dose often 28.7 µM), for inactives: at the highest dose activity change, negative = inhibition, actives largely listed as inhibitors; actives 5.9% (n = 310,000); AID 504832; also: potency is read from the fitted curve at half-maximal effect
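Luciferase-expressing P. falciparum in infected erythrocytes (2% hematocrit, 0.1% parasitemia final) in RPMI 1640/0.5% Albumax were exposed to compound for 48 hours at 37 C, 5% CO2; growth read as luminescence.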
Numbers without * were called inactive; ? = inconclusive; . = no result given; ! = a repeat was not active; [ ] = remark or other dose. In the library only some 14% were active in any assay of this set; here they are far more common. Unless noted, calls follow the shape of the dose curve; as a rule, active = well fitted inhibition curve with a large enough effect; inconclusive = small, poorly fitted or top-dose-only effect, or another doubt; inactive = no such curve, though single readings can be large or run the other way. % is scaled to controls: 0 for no effect and ±100 for the full control effect.

SMILES	Pf growth 96h	HCMV inh	HCV inhibitor	LASV entry inh	Marburg entry inh	Pf growth 48h
O=C(c1cn(Cc2ccccc2)nc1-c1ccc(Cl)cc1)N1CCN(c2ccccn2)CC1	9.3µM*	0	?	?	?	13µM*
COc1ccc2cc(C(=O)NCc3ccco3)c(=O)oc2c1	13µM*	-29	0%	27%	12%	73%
CN(C)[C@@H]1C(=O)C(C(N)=O)=C(O)[C@@]2(O)C(=O)C3=C(O)c4c(O)cccc4[C@@](C)(O)C3[C@H](O)C12 (stereo partly drawn)	12µM*!	-12	35%	.	.	15µM*!
CN1CCN(C2Cc3ccccc3Sc3cc(C(F)(F)F)ccc32)CC1 (stereo not drawn)	.	-109*	11µM*	?	?	.
CNc1nc2cnc(Nc3cccc(C(F)(F)F)c3)cc2n1Cc1ccc(OC)c(OC)c1	.	20	.	.	.	.
CN1CCN(C2Cc3cc(F)ccc3Sc3ccc(Cl)cc32)CC1 (stereo not drawn)	.	-9	-13%	.	.	.
COC(=O)c1cncc(C=Cc2c(C)cc(O)cc2C)c1	.	.	.	3.1µM*	.	.
Nc1nc(Br)c2c(F)cccc2c1-c1ccc(Cl)cc1	13µM*	-2	?	-1%	-17%	?
O=C(NCC(O)c1ccccc1)c1ccc(Cl)c(S(=O)(=O)N2CCCCC2)c1 (stereo not drawn)	7%	?	10µM*	-24%[46.1 µM]	-22%[46.1 µM]	?
CCOC(=O)C(CC)n1nc(C)c2c(C)n(-c3ccc(C)cc3)nc2c1=O (stereo not drawn)	.	?	.	9%[46.1 µM]	2%[46.1 µM]	.
CC(=O)OC12COC1CC(O)C1(C)C(=O)C(O)C3=C(C)C(O)CC(O)(C(OC(=O)c4ccccc4)C21)C3(C)C (stereo not drawn)	.	-37	?	0%	-25%	.
CCCCn1nnnc1C(c1cc2ccccc2o1)N1CCN(CC(=O)N2CCCC2)CC1 (stereo not drawn)	.	12	.	.	.	.
O=C(Nc1ccc(Br)cc1)C1CCCN1S(=O)(=O)c1cccs1 (stereo not drawn)	3.7µM*	?	?	-26%	?	.
COc1ccc(CCNC(=O)CCCn2c(=O)c3ccccc3n(Cc3ccccc3C)c2=O)cc1OC	.	14	.	4%[46.1 µM]	-2%[46.1 µM]	.
COc1cccc(CC2(CO)CCCN(Cc3[nH]c4ccc(C)cc4c3C)C2)c1 (stereo not drawn)	5.9µM*	-12	?	.	.	9.3µM*
COc1ccc(C2=NOC(Cn3nc(-c4ccccc4)cc3C(=O)NCc3cccs3)C2)cc1 (stereo not drawn)	.	47	?	.	.	.
CCOC(=O)c1ccccc1NC(=O)CCc1c(C)nc2ncnn2c1C	.	12	.	28%[46.1 µM]	8%[46.1 µM]	.
COc1ccc2cc(C(=O)NCc3ccco3)c(=Nc3ccc(C(=O)O)cc3)oc2c1	?	-20	?	18%	-12%	10µM*
COc1cc(CCCN2C(=S)NC[C@@H]2Cc2ccccc2)cc(OC)c1OC	-11%	12	?	.	.	-16%
COC(=O)c1cc(S(=O)(=O)N2CCC(c3cc(OC)ccc3OC)C2)c[nH]1 (stereo not drawn)	13µM*	?	6.3µM*	.	.	0%
CCCCOC(=O)c1ccc(NC(=O)CSc2nc3c(c(=O)[nH]2)CCCC3)cc1	.	-7	.	-16%[46.1 µM]	9%[46.1 µM]	.
Cc1ccc(C)c(SCC(=O)NC2CCS(=O)(=O)C2)c1 (stereo not drawn)	66%	7	-9%	12%	?	44%
C[n+]1c(/C=C/c2ccc(O)cc2)ccc2ccccc21	2.3µM*	-19	?	17%	?	?
Cc1cccc(C)c1NC(=S)N(Cc1ccccc1)Cc1cccnc1	-19%	-18	8%	-19%	-17%[46.1 µM]	?
CC12CC3CC(C)(C1)CC(C(=O)N1CCN(C(=O)C4CCCO4)CC1)(C3)C2 (stereo not drawn)	?	60	.	7%	21%	3%
SMILES	Pf growth 96h	HCMV inh	HCV inhibitor	LASV entry inh	Marburg entry inh	Pf growth 48h
c1coc(CNc2c3c(nc4ccccc24)CCC3)c1	-20%	-69*	?	-2%	?	?
CCNS(=O)(=O)c1ccc(CCC(N)=O)cc1	?	37	16%	21%[46.1 µM]	-1%	2%
O=C1CC(c2nnc(Cc3ccccc3Cl)o2)CN1c1ccccc1 (stereo not drawn)	.	-4	.	3%[46.1 µM]	3%[46.1 µM]	.
COc1ccc(CN2CCCCC2c2cccnc2)cc1C (stereo not drawn)	27%	-5	-25%	-31%	-26%	13µM*
Cc1nc2sccn2c(=O)c1S(=O)(=O)N1CCN(c2ccc(F)cc2)CC1	?	8	-6%	2%[46.1 µM]	.	7%
Cn1cccc1/C=C1\SC(=O)N(c2ccc(O)cc2)C1=O	149%	-2	-23%	?	?	120%
CCN(CC)CCOCCOC(=O)C1(c2ccccc2)CCCC1	3.4µM*	-16	-48%	?	16µM*	3µM*
C[C@H]1COc2cc(NCCCN3CCOCC3)ccc2S(=O)(=O)N1	.	-16	.	6%[46.1 µM]	.	.
CN(Cc1ccccc1)c1nc2c(c(=O)n(C)c(=O)n2C)n1CCSc1ncccn1	?	18	-17%	.	1%	10µM*
Oc1cc(Nc2ccccc2)cc2cccnc12	2.6µM*	-82*	.	.	.	2.1µM*
O=C(NCc1ccco1)c1csc2c1CCCC2	25%	-65*	8%	8%	0%[46.1 µM]	19%
COc1ccc(-c2coc3c2c(C)cc2oc(=O)c(CC(=O)O)c(C)c23)cc1	.	24	.	20%[46.1 µM]	9%[46.1 µM]	.
CN1CCN(c2ccc(Nc3nccc4[nH]c(-c5cccnc5)cc34)cc2)CC1	.	42	.	.	.	.
Clc1ccc2[nH]cc(-c3nnnn3-c3ccc4ccccc4c3)c2c1	?	-62*	?	-18%	?	?
COc1ccc(CNc2cc([N+](=O)[O-])ccc2OC)cc1	20%	-74*	?	-1%	-3%	4%
Cc1nc(NC(=O)/C=C/c2ccccc2)n[nH]1	?	-96*	?	?	?	?
CCOC(=O)C1CCCN(C(=O)c2ccc3nc(-c4ccccc4)c(-c4ccccc4)nc3c2)C1 (stereo not drawn)	13µM*	-25	-15%	.	.	?
O=[N+]([O-])c1ccc(O)c(-c2ccnc3cc(-c4ccccc4)nn23)c1	.	-78*	.	?	-15%[46.1 µM]	.
CCCOc1ccc(CCCN=C(N)N)cc1Cl	-12%	-74*	8.9µM*	0%	?	?
CCOC(=O)c1c(C)[nH]c(-c2csc(C)n2)c1C	83%	9	?	3%	?	60%

Compound activity (PubChem BioAssay)
